Assay [1] has as its target Nuclear receptor subfamily 1 group I member 2 (Homo sapiens) (UniProt O75469). In words: NVS_NR_hPXR: NovaScreen (NVS) Nuclear Receptor Binding Assay for human Pregnane X Receptor (PXR) (AID 2283365).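 Also: a drop in FRET signal versus DMSO baseline means the compound binds.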 In a few lines:
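Cell-free binding assay with extracted human PXR protein, read by TR-FRET 2 h after dosing; loss of signal relative to DMSO baseline indicates binding. Primary screen at 25 uM in duplicate, actives retested in concentration series.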

In assay [2] the target is Estrogen receptor (Homo sapiens) + Estrogen receptor beta (Homo sapiens) (UniProt P03372+Q92731). In words: OT_ER_ERaERb_1440: Odyssey Thera (OT) 24-hour HEK293T Protein-Complementation Assay for Estrogen Receptor-alpha/-beta Homodimer (AID 2283356).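 Also: heteromer of ER alpha and ER beta binding domains; hits raise reporter fluorescence and both agonists and antagonists give an increase.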 In a few lines: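 HEK293T cells stably expressing a PCA pair of ERα LBD (aa 310-547) and ERβ LBD (aa 263-489) were dosed for 24 h. Fluorescence intensity increase versus DMSO vehicle was fitted as gain-of-signal.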
Estrogen receptor (Homo sapiens) + Estrogen receptor beta (Homo sapiens), sequence (P03372 whole entry, looked up, the tested form may be a part): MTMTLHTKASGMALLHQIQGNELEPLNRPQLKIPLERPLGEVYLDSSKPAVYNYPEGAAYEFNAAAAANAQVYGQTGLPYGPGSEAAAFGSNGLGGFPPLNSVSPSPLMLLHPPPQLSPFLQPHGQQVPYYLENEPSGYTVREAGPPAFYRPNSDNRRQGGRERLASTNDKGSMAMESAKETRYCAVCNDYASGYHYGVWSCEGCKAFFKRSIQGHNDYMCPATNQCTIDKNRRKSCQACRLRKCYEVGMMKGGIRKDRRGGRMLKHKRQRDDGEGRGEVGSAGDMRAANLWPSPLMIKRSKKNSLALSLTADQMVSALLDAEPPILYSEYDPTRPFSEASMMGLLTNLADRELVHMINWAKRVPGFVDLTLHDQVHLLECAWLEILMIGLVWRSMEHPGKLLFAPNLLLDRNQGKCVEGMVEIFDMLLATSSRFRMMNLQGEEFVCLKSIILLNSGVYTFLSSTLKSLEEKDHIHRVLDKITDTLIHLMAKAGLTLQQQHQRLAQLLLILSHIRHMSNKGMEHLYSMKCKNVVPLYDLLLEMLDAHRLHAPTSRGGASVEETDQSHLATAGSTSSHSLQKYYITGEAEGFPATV
Estrogen receptor (Homo sapiens) + Estrogen receptor beta (Homo sapiens), sequence (Q92731 whole entry, looked up, the tested form may be a part): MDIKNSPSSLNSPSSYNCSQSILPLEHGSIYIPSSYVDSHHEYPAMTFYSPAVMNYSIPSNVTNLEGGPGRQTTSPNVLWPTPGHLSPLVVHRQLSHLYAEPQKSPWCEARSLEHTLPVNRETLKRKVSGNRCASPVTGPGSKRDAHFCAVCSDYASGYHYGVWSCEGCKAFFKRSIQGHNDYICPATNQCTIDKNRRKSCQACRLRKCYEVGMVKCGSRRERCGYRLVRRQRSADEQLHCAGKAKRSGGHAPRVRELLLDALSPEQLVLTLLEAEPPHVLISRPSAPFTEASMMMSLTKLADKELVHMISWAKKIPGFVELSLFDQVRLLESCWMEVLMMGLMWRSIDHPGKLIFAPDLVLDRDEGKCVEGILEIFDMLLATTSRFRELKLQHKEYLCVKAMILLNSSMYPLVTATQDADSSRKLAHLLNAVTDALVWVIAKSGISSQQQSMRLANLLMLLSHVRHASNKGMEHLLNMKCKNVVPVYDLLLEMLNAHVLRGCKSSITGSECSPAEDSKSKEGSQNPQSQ

The target of assay [3] is Estrogen receptor beta (Homo sapiens) (UniProt Q92731). Kind of assay: OT_ER_ERbERb_0480: Odyssey Thera (OT) 8-hour HEK293T Protein-Complementation Assay for Estrogen Receptor-beta/-beta Homodimer (AID 2283357).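 Also: active means signal gain over DMSO baseline.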 In a few lines: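 Readout: increase in mean fluorescence intensity (nucleus for agonists; nucleus plus cytoplasm for antagonists) relative to DMSO, from a reporter-fragment complementation of human ER-beta LBD homodimer in HEK293T cells dosed 8 hours.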
Estrogen receptor beta (Homo sapiens), sequence (Q92731 whole entry, looked up, the tested form may be a part): as above

In assay [4] the target is Retinoic acid receptor alpha (Homo sapiens) (UniProt P10276). Kind of assay: NVS_NR_hRAR_Antagonist: NovaScreen (NVS) Nuclear Receptor Binding Assay for human Retinoic Acid Alpha Receptor Antagonism (RAR) (AID 2283358). In a few lines: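 Cell-free TR-FRET binding assay on extracted receptor protein, run in antagonist mode; signal read 2 hours after chemical dosing. Loss of signal was fitted relative to DMSO baseline. Screened at 25 uM in duplicate, actives followed up in concentration series.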

Assay [5] addresses Glucocorticoid receptor (Homo sapiens) (UniProt P04150). In words: NVS_NR_hGR: NovaScreen (NVS) Nuclear Receptor Binding Assay for human Glucocorticoid Receptor (GR) (AID 2283363).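 As to AC50: activity is loss of specific radioligand binding signal relative to DMSO.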 The essentials:
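Cell-free radioligand binding with extracted receptor protein, read by filter-based scintillation counting 16 hours after dosing. Loss of specific signal versus DMSO baseline was scored. Primary screen ran in duplicate at 25 uM; actives were followed up in concentration series.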

Assay [6] addresses Peroxisome proliferator-activated receptor gamma (Homo sapiens) (UniProt P37231). Kind of assay: NVS_NR_hPPARg: NovaScreen (NVS) Nuclear Receptor Binding Assay for human Peroxisome Proliferator-activated Receptor gamma (PPARg) (AID 2283370). The essentials: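 Cell-free binding to extracted PPARg protein, read by fluorescence polarization 2 h after dosing; loss of signal relative to DMSO baseline marks displacement. Primary screen in duplicate at 25 uM, actives retested in concentration series.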

The subject of assay [7] is guinea pig Dopamine Transporter (DAT), gene 100714898. Kind of assay: NVS_TR_gDAT: NovaScreen (NVS) Transporter Assay for guinea pig Dopamine Transporter (DAT) (AID 2283369).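 Also: active compounds lower bound radioligand signal relative to DMSO.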 The essentials: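 Guinea pig striatal membranes; radioligand displacement measured by filter-based scintillation counting 2 h after dosing. Initial duplicate screen at 25 uM, then concentration-response up to 50 uM for hits; loss of signal versus DMSO baseline.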

In assay [8] the target is human Dopamine Transporter (DAT), SLC6A3 (gene 6531) (UniProt Q01959). In words: NVS_TR_hDAT: NovaScreen (NVS) Transporter Assay for human Dopamine Transporter (DAT) (AID 2283374).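 Also: activity means loss of bound radioligand signal relative to DMSO.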 The essentials: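 Cell-free radioligand binding to extracted human DAT protein, read 1 h after dosing by filter-based scintillation counting. Loss of specific binding scored against DMSO baseline; primary screen in duplicate at 25 uM, actives then run in concentration series.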

The target of assay [9] is human Norepinephrine Transporter (NET), SLC6A2 (gene 6530) (UniProt P23975). Kind of assay: NVS_TR_hNET: NovaScreen (NVS) Transporter Assay for human Norepinephrine Transporter (NET) (AID 2283377).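 Also: cell-free membrane protein extracted from CHO cells expressing human NET.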 The essentials: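 Radioligand binding to human NET in cell-free CHO-derived protein preparations, read by filter-based scintillation counting 1 hour after dosing. Loss of signal versus DMSO baseline indicated displacement; primary screening in duplicate at 25 uM, actives then titrated.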

Assay [10] deals with mouse Estrogen Receptor alpha (Era), Esr1 (gene 13982) (UniProt P19785). Kind of assay: NVS_NR_mERa: NovaScreen (NVS) Nuclear Receptor Binding Assay for mouse Estrogen Receptor alpha (Era) (AID 2283378).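 Also: hit means loss of bound radioligand signal relative to DMSO.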 In a few lines: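 Cell-free radioligand binding with extracted mouse Era protein; competitive displacement of radiolabelled ligand, read by filter-based scintillation counting 18 hours after dosing. Loss of signal versus DMSO baseline taken as binding; single screening concentration 25 uM, actives followed in concentration series.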
mouse Estrogen Receptor alpha (Era), Esr1 (gene 13982), sequence (P19785 whole entry, looked up): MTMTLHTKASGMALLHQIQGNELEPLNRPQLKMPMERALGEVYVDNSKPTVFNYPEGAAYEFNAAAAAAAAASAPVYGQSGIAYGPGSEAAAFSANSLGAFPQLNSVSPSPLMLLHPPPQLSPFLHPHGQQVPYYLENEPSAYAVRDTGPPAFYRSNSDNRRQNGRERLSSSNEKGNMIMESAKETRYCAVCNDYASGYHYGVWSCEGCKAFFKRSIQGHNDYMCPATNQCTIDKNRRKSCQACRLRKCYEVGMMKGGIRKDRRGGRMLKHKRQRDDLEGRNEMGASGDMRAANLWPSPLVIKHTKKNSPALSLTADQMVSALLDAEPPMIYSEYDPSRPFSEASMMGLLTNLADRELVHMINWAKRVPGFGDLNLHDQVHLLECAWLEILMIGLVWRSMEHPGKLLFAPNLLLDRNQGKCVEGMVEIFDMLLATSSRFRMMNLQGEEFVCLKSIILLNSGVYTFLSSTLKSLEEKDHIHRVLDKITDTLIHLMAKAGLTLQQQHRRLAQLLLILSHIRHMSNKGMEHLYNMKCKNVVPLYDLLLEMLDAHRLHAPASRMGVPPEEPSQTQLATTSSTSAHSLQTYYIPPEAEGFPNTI

The target in assay [11] is Androgen Receptor/SRC-1 Co-activator, AR (gene 367) (UniProt P10275). In words: OT_AR_ARSRC1_0960: Odyssey Thera (OT) 16-hour HEK293T Protein-Complementation Assay for Androgen Receptor/SRC-1 Co-activator (AID 2283353).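 Also: actives raise the signal above DMSO so potency reflects increased AR and SRC-1 complex.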 In a few lines:
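HEK293T cells stably expressing AR and SRC-1 fused to Venus YFP fragments, imaged 16 h after dosing. Nuclear/cytoplasmic fluorescence ratio at 488 nm from at least 400 cells per image; gain of signal relative to DMSO.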

For assay [12] the target is unchanged. In words: OT_AR_ARSRC1_0480: Odyssey Thera (OT) 8-hour HEK293T Protein-Complementation Assay for Androgen Receptor/SRC-1 Co-activator (AID 2283354).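 Also: hits raise the complementation signal above DMSO so AC50 marks enhancers.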 In a few lines:
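HEK293T cells stably expressing AR and SRC-1 fused to split Venus YFP fragments via (Gly4Ser)2 linkers were read 8 h after compound dosing. Complementation was imaged at 488 and 635nm, and nuclear/cytoplasmic fluorescence ratio (488nm) was taken over ≥400 cells; gain-of-signal versus DMSO.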

In assay [13] the target is rat Mineralocorticoid Receptor (MR), Nr3c2 (gene 25672) (UniProt P22199). In words: NVS_NR_rMR: NovaScreen (NVS) Nuclear Receptor Binding Assay for rat Mineralocorticoid Receptor (MR) (AID 2283355). The essentials: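 Cell-free radioligand binding to MR in adrenalectomized rat brain supernatant, scintillation counted 24 h after dosing. Loss of signal versus DMSO baseline marks displacement. Primary screen in duplicate at 25 uM; actives retested as concentration series.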

In assay [14] the target is PGR (gene 5241) (UniProt P06401). In words: NVS_NR_hPR: NovaScreen (NVS) Nuclear Receptor Binding Assay for human Progestron Receptor (PR) (AID 2283360).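 Also: active means loss of bound radioligand signal versus DMSO baseline.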 In a few lines: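 T47D lysate; tritiated or iodinated radioligand; scintillation count at 18 h. DMSO = negative control/baseline. Primary: 25 uM, duplicate. Secondary: concentration series for actives.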
For assay [15], the target named is rat Serotonin Transporter (SERT), Slc6a4 (gene 25553) (UniProt P31652). In words: NVS_TR_rSERT: NovaScreen (NVS) Transporter Assay for rat Serotonin Transporter (SERT) (AID 2283375). The essentials: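 Rat forebrain membranes were incubated with test chemical for 1 hour; radioligand binding to SERT was measured by filter-based scintillation counting. Primary screen ran in duplicate at 25 uM, with actives followed up in concentration series; DMSO served as negative control.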

Assay [16] deals with human Peroxisome Proliferator-activated Receptor alpha (PPARa), PPARA (gene 5465) (UniProt Q07869). Kind of assay: NVS_NR_hPPARa: NovaScreen (NVS) Nuclear Receptor Binding Assay for human Peroxisome Proliferator-activated Receptor alpha (PPARa) (AID 2283359).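 Also: activity means loss of TR-FRET signal versus DMSO baseline.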 In a few lines: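 Cell-free binding assay with extracted human protein, read by TR-FRET 1 h after chemical dosing. Loss of signal relative to DMSO baseline indicates binding. Primary screen used duplicate single concentration (25 uM); actives followed up in concentration series.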

The target of assay [17] is Agonist Androgen Response Element (ARE), AR (gene 367) (UniProt P10275). In words: OT_AR_ARELUC_AG_1440: Odyssey Thera (OT) 24-hour CHO-K1 Luciferase Assay for Agonist Androgen Response Element (ARE) (AID 2283379). The essentials: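 Seed CHO-K1 cells; dose compounds for 24 h; add D-luciferin plus ATP in PBS; read luminescence. Signal increase relative to vehicle defines agonist activity, with at least 3 replicate wells per sample.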
Agonist Androgen Response Element (ARE), AR (gene 367), sequence (P10275 whole entry, looked up): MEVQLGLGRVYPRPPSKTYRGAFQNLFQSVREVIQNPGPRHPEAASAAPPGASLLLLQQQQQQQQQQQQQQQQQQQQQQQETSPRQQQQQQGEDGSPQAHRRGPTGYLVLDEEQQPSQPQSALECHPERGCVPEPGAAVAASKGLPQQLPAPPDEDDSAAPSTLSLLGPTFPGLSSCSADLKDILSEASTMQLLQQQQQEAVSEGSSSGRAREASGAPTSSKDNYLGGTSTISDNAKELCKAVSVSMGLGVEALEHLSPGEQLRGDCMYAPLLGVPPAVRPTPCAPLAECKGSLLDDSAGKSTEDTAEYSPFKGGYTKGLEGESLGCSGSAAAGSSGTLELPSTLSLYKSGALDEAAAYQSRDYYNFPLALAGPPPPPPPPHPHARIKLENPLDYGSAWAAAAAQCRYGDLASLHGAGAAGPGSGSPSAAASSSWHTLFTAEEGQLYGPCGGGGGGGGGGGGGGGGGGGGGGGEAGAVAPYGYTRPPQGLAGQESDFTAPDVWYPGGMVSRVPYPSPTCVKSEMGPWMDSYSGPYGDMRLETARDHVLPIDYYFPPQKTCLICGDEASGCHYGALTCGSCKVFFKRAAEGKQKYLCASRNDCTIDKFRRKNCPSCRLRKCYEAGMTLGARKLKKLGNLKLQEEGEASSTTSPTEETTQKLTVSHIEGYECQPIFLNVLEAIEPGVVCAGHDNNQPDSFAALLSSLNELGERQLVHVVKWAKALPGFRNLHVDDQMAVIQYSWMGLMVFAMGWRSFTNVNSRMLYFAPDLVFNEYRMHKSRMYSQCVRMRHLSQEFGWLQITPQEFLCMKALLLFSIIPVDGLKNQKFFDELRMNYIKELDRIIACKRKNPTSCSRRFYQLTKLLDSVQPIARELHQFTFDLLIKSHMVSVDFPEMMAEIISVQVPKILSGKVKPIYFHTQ

The target of assay [18] is human Thyroid Receptor Alpha (TRa), THRA (gene 7067) (UniProt P10827). In words: NVS_NR_hTRa_Antagonist: NovaScreen (NVS) Nuclear Receptor Binding Assay for human Thyroid Receptor Alpha Antagonism (TRa) (AID 2283362). In a few lines:
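Cell-free binding assay on extracted receptor protein, read 1 h after chemical dosing by AlphaLISA chemiluminescence; loss of signal relative to DMSO baseline marks antagonism. Primary screen ran in duplicate at 25 uM, with concentration series for actives.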

Results filed as inconclusive are left out. Activity calls are given as the source filed them. The calls were made as follows: active = hit-call score of the fitted dose curve at least 0.9, where 1 is the maximum; inconclusive = response in the unintended direction; inactive = score below 0.9.

Glucocorticoid receptor (Homo sapiens), sequence (P04150 whole entry, looked up): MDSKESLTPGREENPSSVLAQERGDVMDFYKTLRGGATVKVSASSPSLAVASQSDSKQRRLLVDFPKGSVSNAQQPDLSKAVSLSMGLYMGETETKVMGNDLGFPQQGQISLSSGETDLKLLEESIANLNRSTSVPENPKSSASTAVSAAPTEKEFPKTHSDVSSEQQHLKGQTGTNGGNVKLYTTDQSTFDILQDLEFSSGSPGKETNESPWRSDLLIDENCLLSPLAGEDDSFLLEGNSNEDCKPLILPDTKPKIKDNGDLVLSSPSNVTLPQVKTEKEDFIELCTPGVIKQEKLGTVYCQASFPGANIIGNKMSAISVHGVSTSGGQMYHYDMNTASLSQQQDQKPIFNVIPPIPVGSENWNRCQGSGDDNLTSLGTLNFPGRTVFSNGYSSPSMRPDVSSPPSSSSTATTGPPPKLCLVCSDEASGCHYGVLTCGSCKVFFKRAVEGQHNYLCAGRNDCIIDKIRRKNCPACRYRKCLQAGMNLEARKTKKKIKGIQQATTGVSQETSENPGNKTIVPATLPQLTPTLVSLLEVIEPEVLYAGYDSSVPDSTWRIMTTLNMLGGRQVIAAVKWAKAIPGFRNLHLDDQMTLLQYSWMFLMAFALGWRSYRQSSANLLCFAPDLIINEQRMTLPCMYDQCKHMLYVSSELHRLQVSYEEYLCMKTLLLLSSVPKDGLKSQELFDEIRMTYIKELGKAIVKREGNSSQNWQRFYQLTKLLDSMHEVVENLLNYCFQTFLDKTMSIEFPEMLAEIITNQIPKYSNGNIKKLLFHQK
Androgen Receptor/SRC-1 Co-activator, AR (gene 367), sequence (P10275 whole entry, looked up, the tested form may be a part): as the sequence (P10275 whole entry, looked up) above

For `O=S(=O)(O)c1ccc2ccccc2c1`, the compound was classed as inactive in assay [1].

For `CCN(Cc1cccc(S(=O)(=O)O)c1)c1ccc(C(=C2C=CC(=[N+](CC)Cc3cccc(S(=O)(=O)O)c3)C=C2)c2ccc(O)cc2S(=O)(=O)[O-])cc1`, the result in assay [2] and in assay [3] was inactive. Besides, the AC50 – broadly, the concentration at which the activity in the assay is half-maximal – in [4] was 7.39 µM (active); in [5], 11.5 µM (active); in [1], 2.41 µM (active); in assay [6] it was 8.78 µM (active).

As to `Oc1ccc(Nc2ccccc2)cc1`, the values for the AC50 in assay [7], in assay [8] and in assay [9] were 12.1 µM (active), 6.97 µM (active) and 11.9 µM (active), respectively. Further, the call in assay [10] was inactive.

As for `C(=C(c1ccccc1)c1ccccc1)c1ccccc1`, the figures for the AC50 in assay [2], in assay [3] and in assay [10] were 29.3 µM (active), 1.49 µM (active) and 8.44 µM (active), respectively.

For the compound `CCCCCCOC(=O)c1ccccc1O`, the compound was classed as inactive in assay [11], in assay [12], in assay [2], in [3] and in assay [1].

Turning to `Cc1cc(C)cc(O)c1`, the result in assay [2], in assay [3] and in assay [5] was inactive.

For `CC/C=C\CCOC(C)=O`, the result in assay [2] and in assay [3] was inactive.

`C#C[C@]1(O)CC[C@H]2[C@@H]3CCc4cc(OC)ccc4[C@H]3CC[C@@]21C`: the result in [13], in assay [14], in assay [5] and in assay [10] was inactive. Further, the figures for the AC50 in assay [15] and in assay [9] were 19 µM (active) and 3.99 µM (active), respectively.

As for `CNC(=S)NC`, the compound was classed as inactive in assay [11], in assay [12], in assay [16], in assay [5], in assay [1] and in assay [17].

Turning to `[Co]`, the outcome in [11], in assay [12], in assay [2], in assay [3] and in assay [17] was inactive.

In the case of `CC(CCl)OP(=O)(OC(C)CCl)OC(C)CCl` (stereo unspecified), the outcome in assay [2], in assay [3] and in assay [6] was inactive. In addition, in assay [1], the AC50 was 4.35 µM (active).

Consider `CCCCCCC(C)OC(=O)CCCCC(=O)OC(C)CCCCCC` (stereo unspecified), for which the call in [11], in assay [12], in assay [2], in assay [3], in assay [18] and in assay [17] was inactive.

Source of the values: PubChem BioAssay (EPA / NIEHS).
